Test results published in the OligoGym collection.
Note: reference of the scale not given here.

The sequences below were run against KCNN3 (assay: pooled miR-30 sensor sort-seq; sequence = guide strand). Conditions: shRNA.
AAAGTTACTAGTTACGTCCTGC was tested, and the sensor-assay potency score (higher = more potent) was 0.827.
ATACATGACATTCTGCATCTTG was tested, and the sensor-assay potency score (higher = more potent) was 0.37.
Sequence TTGAAGTTGATCTTGTTGAGGG has a sensor-assay potency score (higher = more potent) of 0.397.
Sequence TTCTTTAGCAGCTTTGTGTGTT has a sensor-assay potency score (higher = more potent) of 0.0976.
TAGGTCATGGCTATCCGCCAGT gave a sensor-assay potency score (higher = more potent) of -0.594.
With TTGTCGATCACGAAGAGCTGGA the sensor-assay potency score (higher = more potent) was 0.137.
TAAGTCATACATGACATTCTGC was tested, and the sensor-assay potency score (higher = more potent) was 0.0328.
TTCTCCAGGTCTTCGCTCCGGT showed a sensor-assay potency score (higher = more potent) of -0.356.
TAGATTAACCATGTTTCCCGAA was tested, and the sensor-assay potency score (higher = more potent) was -0.326.
TTTGGCATGGTCAATCTTCTTT gave a sensor-assay potency score (higher = more potent) of -0.404.
TTGGTCACTCAGCTTCCTCTGT was tested, and the sensor-assay potency score (higher = more potent) was -0.263.
TACATGACATTCTGCATCTTGG showed a sensor-assay potency score (higher = more potent) of -0.595.
